Some of the results follow. Calls of active or inactive are those of the source.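 The calls were made as follows: active = compounds whose dose response shows an inhibitor phenotype against the kinase Dyrk1b; inactive = compounds showing no inhibitor phenotype.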
target: Dual specificity tyrosine-phosphorylation-regulated kinase 1B (Homo sapiens) (UniProt Q9Y463); experiment: Kinase Inhibition Study on Inhibitors of Dyrk1b (Reaction Biology data); settings: Recombinant Dyrk1b kinase assay, 10 uM ATP
Sequence (Q9Y463 whole entry, looked up, canonical isoform): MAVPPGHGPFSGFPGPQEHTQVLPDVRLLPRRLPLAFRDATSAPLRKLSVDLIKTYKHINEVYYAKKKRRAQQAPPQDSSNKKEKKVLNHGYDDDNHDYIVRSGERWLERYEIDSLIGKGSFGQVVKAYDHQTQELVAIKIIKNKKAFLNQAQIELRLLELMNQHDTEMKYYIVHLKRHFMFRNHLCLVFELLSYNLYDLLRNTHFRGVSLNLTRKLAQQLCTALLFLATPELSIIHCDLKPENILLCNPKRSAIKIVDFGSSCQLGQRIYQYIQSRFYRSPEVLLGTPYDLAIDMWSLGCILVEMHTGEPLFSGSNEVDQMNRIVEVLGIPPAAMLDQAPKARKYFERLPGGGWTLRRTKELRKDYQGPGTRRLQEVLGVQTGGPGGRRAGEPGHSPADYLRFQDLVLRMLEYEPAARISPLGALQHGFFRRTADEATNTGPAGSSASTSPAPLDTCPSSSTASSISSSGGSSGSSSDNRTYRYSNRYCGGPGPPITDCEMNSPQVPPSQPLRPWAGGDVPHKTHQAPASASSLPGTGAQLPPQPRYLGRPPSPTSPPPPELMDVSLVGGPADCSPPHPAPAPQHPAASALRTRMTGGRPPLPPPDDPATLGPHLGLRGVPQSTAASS
Description: NIH Molecular Libraries Probe Production Centers Network [MLPCN] NIH Chemical Genomics Center [NCGC] MLPCN Grant: 1R03MH084827-01 Assay Submitter (PI): Tom Misteli NCGC Assay Overview: Alternative splicing of pre-mRNAs plays a major role in the regulation of eukaryotic gene expression. Alternative splicing is now thought to be one of the primary reasons for the complexity of higher organisms leading to an average of three protein isoforms per gene. Aberrant splicing can lead to a number of diseases and is known to play a role in rare genetic diseases such as progeria syndrome. Hutchinson-Gilford Progeria Syndrome (HGPS) is a pediatric premature aging disease caused by a spontaneous mutation in the lamin A/C (LMNA) gene due to a single point mutation in the lamin A gene effecting 1 in 4 million people. To identify both specific splicing modulators of the lamin A gene as well as general splicing modulators, a cell-based HTS assay was developed using a minigene reporter system (AIDs, 1459 & 1487). […] The Clk family is part of the CMGC group of protein kinases which includes Dyrks and are essential kinases found in all eukaryotes. […] This AID is to summarize the activity of these analogs in Dyrk1b.
All kinase reactions were performed using 10 uM ATP in the assay. 100% activity was taken from kinase reactions with DMSO alone (the vehicle used for compound stock solutions).

Potency, active:
CN(Cc1cncn1C)c1ncnc2ccc(-c3ccc4c(c3)OCO4)cc12 15 µM
CC(Nc1ncnc2ccc(-c3ccc4c(c3)OCO4)cc12)c1ccco1 (stereo not drawn) 8.14 µM
c1nc(N2CCOCC2)c2cc(-c3ccc4c(c3)OCO4)ccc2n1 5.22 µM

Reference: PubChem BioAssay AID504429 (National Center for Advancing Translational Sciences (NCATS), 2011)
